Assay outcomes as filed in PubChem.
NFkB transloc inh: inhibitors of IL-1B driven NFkB p65 nuclear import, primary screen, imaging, HUVEC, IL-1B stimulus, high-content imaging; 94,000 compounds, 0.43% hits; HUVEC IL-1B NFkB p65 nuclear translocation imaging; AID 796, 2007; inhibition, % at 2 µM;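 active = inhibition above about 30% together with a positive call from visual inspection of the well image, limit read from the data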;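 also: nuclear over cytoplasmic p65 intensity ratio measured by imaging; 0% = IL-1B stimulated DMSO wells and 100% = unstimulated DMSO wells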
HUVEC tox IL1B: cytotoxicity in IL-1B stimulated HUVEC, primary screen, cytotoxicity control for IL-1B NFkB translocation project, imaging, Hoechst nuclear count, IL-1B stimulus | cell count reduction, % at 2 µM | 94,000 compounds, 0.41% hits | HUVEC cell count loss;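 active = cell count reduction more than 3 SD above the screen-wide mean, cut at about 70% in these data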;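 also: normalized per plate to untreated control cells as the no-loss baseline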
NFkB transloc pot: enhancers of NFkB p65 translocation in HUVEC – imaging, IL-1B stimulus, high-content imaging, primary screen | activation, % at 2 µM | 94,000 compounds, 0.3% hits | HUVEC IL-1B NFkB p65 nuclear translocation imaging;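 active = activation above 40%, about the mean plus 3 SD, also judged a hit on visual image review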;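 also: percent activation is computed from the nuclear over cytoplasmic p65 intensity ratio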
Cav32 inh: Cav3.2 calcium influx blockers – cell-based, Fluo-4 calcium fluorescence, FDSS, MLSMR library, primary screen | Voltage-dependent T-type calcium channel subunit alpha-1H (Homo sapiens), O95180 | Cav3.2-expressing cells; stronger effect = lower value | B-score at 10 µM | 100,000 compounds, 4% hits | AID 449739, 2010;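 active = single-dose well whose peak fluorescence ratio is a statistical outlier from its plate by either plate-standardised score or position-corrected B-score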
Numbers without * were called inactive; ? = inconclusive; . = not tested or not shown. In the library only some 4.4% were active in any assay of this set; here they are far more common.

SMILES	NFkB transloc inh	HUVEC tox IL1B	NFkB transloc pot	Cav32 inh
COc1ccccc1CN1C(=O)CCC1(C)C(=O)NC1CCCCCC1 (stereo not drawn)	-21.7	-21.8	21.7	0.41
CC(C)(C)OC(=O)COc1cc(OCC(=O)OC(C)(C)C)c2c(=O)cc(-c3ccccc3)oc2c1	-7.6	4.1	7.6	-3.96*
COc1cc(CCCN2C(N)=NC[C@@H]2Cc2ccccc2)cc(OC)c1OC	.	.	.	0.558
Cc1ccc(N/C(SCc2ccccc2C)=C(/C#N)C(=O)NCc2ccco2)cc1C	-15.1	-11.4	15.1	-5.32*
O=C(CSc1ncnc2nc[nH]c12)N1CCOCC1	-16.5	1.1	16.5	0.388
O=C(CSc1nnc(-c2ccccc2)n1Cc1ccco1)Nc1ccc2c(c1)OCCO2	-4.6	1.4	4.6	-1.04
CCC(C)(C(=O)NC1CCCCC1)N(Cc1ccco1)C(=O)c1ccccn1 (stereo not drawn)	-7.3	-31.1	7.3	-1.01
O=C(NCCSCc1ccco1)Nc1ccc(Cl)cc1	2.8	-5.1	-2.8	.
C=CCC(C#Cc1ccccc1)[N+](C)(C)CC=C (stereo not drawn)	-7.3	-44.7	7.3	-0.568
Cc1cc(N2CCCC(C(=O)Nc3ccc4c(c3)CCC4)C2)n2ncnc2n1 (stereo not drawn)	-12.6	0.4	12.6	0.937
CC1CCN(c2nc3ccccc3nc2C(C#N)C(=O)OC2CCCCC2)CC1 (stereo not drawn)	96.9*	92.5*	-96.9	-1.38
COc1ccc(Br)cc1C(=O)O	.	.	.	-0.966
CCCOC(=O)c1c(NC(=O)CSc2nc(-c3ccco3)cc(C(F)(F)F)n2)sc(C(=O)OC)c1C	-9.5	-27.3	15.4	-5.22*
O=C(NCc1cccnc1)[C@@H]1CC=C[C@@H]2CCN(Cc3ccccc3)C(=O)[C@@H]21	.	.	.	0.0676
COc1ccc(-n2nc(C(=O)N3CCC(C#N)CC3)c3c4ccccc4n(C)c3c2=O)cc1	-42.0	28.6	?	.
COC(=O)c1cn(NC(=O)c2ccc(OC)c(OC)c2)c(=O)c2ccccc12	39.0*	-2.0	-39.0	-0.281
CCCCCCN1C(=O)C(O)=C(C(C)=O)C1c1ccc(Cl)cc1 (stereo not drawn)	.	.	.	-7.81*
C=CCn1c(SCc2cccc(C#N)c2)nnc1-c1ccccc1O	-0.7	-11.1	0.7	-0.159
Cn1c(=O)c2c(nc(OCc3ccccc3)n2C)n(C)c1=O	-0.8	-12.9	0.8	-0.147
CCc1nnc(-n2nc(C)cc2-c2ccccc2)n1N	97.5*	94.9*	-97.5	.
Cn1cccc1/C=C1\CCC/C(=C\c2cccn2C)C1=O	-26.8	-6.4	26.8	-13.1*
CCCOc1ccc(NC(=O)CC2C(=O)N(C)C(=S)N2Cc2cccs2)cc1 (stereo not drawn)	.	.	.	-3.87*
CCO/C=C/C(=O)N(C)CCC#N	3.5	2.7	-3.5	-0.511
Cc1cccc(/C=C2/S/C(=N/N=C3\CC4CCC3(C)C4(C)C)NC2=O)c1 (stereo not drawn)	5.3	-63.3	-5.3	-3.01
CCOC(=O)C1CCN(C(c2cc3ccc(C)cc3[nH]c2=O)c2nnnn2C2CCCCC2)CC1 (stereo not drawn)	-2.9	-10.0	2.9	-3.27
SMILES	NFkB transloc inh	HUVEC tox IL1B	NFkB transloc pot	Cav32 inh
O=C(COc1ccc2oc(-c3ccccc3)cc(=O)c2c1)NCc1ccco1	-20.7	1.4	20.7	-0.0738
CCCn1c(N2CCN(CC(=O)Nc3ccc4c(c3)OCCO4)CC2)nc2ccccc21	-7.0	-50.0	7.0	-4.54*
O=C(Nc1ccccc1)c1nnn(Cc2ccccc2)c1NC(=O)C(F)(F)F	-16.8	-1.3	16.8	-8.4*
CCOC(=O)C1Cn2c(nc3c(c2=O)C2(CCCC2)Cc2ccccc2-3)S1 (stereo not drawn)	-4.6	-12.4	4.6	-5.38*
O=C(Nc1nnc(C2CCCO2)s1)c1cccs1 (stereo not drawn)	37.0*	70.1*	-37.0	1.68
Cc1ccc(NC2=NCC(=O)N2C2CCCC2)c(C)c1	-12.9	-7.2	12.9	.
O=C(CCC(=O)N(Cc1ccco1)C(C(=O)NC1CCCC1)c1ccncc1)Nc1cccnc1 (stereo not drawn)	-3.3	-1.0	3.3	1.01
CC(C)N(C(=O)c1ccccc1-c1ccccc1)C(C)C	-2.2	-132.5	2.2	-4.62*
COP1(=O)C=C[C@H](N(Cc2ccccc2)S(=O)(=O)c2ccccc2[N+](=O)[O-])[C@@H](C)O1 (stereo partly drawn)	.	.	.	0.423
COc1ccc(N(C(=O)c2ccco2)C(C(=O)NC2CCCC2)c2ccc(N(C)C)cc2)cc1 (stereo not drawn)	-11.9	5.5	11.9	-3.51*
C=CCn1c(SCc2nc3ccccc3[nH]2)nnc1-c1ccc(OC)cc1	10.3	17.4	-10.3	0.811
CN(c1ccc(C(=O)Nc2ccccc2C(=O)N2CCCC2)cc1)S(C)(=O)=O	0.2	81.9*	-0.2	0.0595
O=C1c2cc(CO)cc(O)c2C(=O)c2c(O[C@@H]3OC(CO)[C@@H](O)[C@@H](O)[C@@H]3O)cccc21 (stereo partly drawn)	.	.	.	1.68
CC(=O)n1cc(-c2ccncc2)c2ccccc21	.	.	.	0.238
Cc1ccc(/C(O)=C2\C(=O)C(=O)N(c3cc(C)on3)C2c2cccc(Br)c2)cc1 (stereo not drawn)	-12.1	-29.9	12.1	-3.74*
CCc1ccc(N(CC)C(=O)c2ccc3c(Cl)c4c(nc3c2)CCC4)cc1	.	.	.	-3.24*
O=C(NC1CCCCC1)C(c1cccs1)N(C(=O)Cc1c[nH]c2ccccc12)c1ccc(F)cc1 (stereo not drawn)	6.1	-32.9	-6.1	-2.8
CCC(C)(C)n1nnnc1CN(Cc1ccc(Cl)cc1)Cc1ccco1	-0.6	5.5	0.6	.
C=CCc1cccc(CNc2c(C)n(C)n(-c3ccccc3)c2=O)c1O	0.9	30.1	-0.9	-3.97*
COC(=O)c1ccc(CSc2nnc3ccccn23)o1	-152.0	-2.8	152.0*	-2.04
Cn1cccc1Cc1nnc(SCC(=O)Nc2ccc3c(c2)OCO3)n1-c1ccc(F)cc1	.	.	.	-8.52*
c1coc(CN(Cc2ccco2)c2ncnc3c2oc2ccccc23)c1	5.4	15.2	-5.4	-3.74
CC(NCc1ccc2c(c1)OCO2)C(=O)NC1CCCc2ccccc21 (stereo not drawn)	9.6	-7.6	-9.6	-0.0956
O=C(Nn1cnnc1)c1ccccc1-c1ccccc1	4.1	6.4	-4.1	0.0456
CCCCOc1ccccc1Cn1c(=O)oc2ccc(C)cc21	-0.8	-8.5	0.8	-1.82
SMILES	NFkB transloc inh	HUVEC tox IL1B	NFkB transloc pot	Cav32 inh
Cc1cc(NC(=O)CCC(=O)N(Cc2ccco2)C(C(=O)NC2CCCC2)c2ccccc2C)no1 (stereo not drawn)	0.6	-22.8	-0.6	-7.37*
CCn1c(=NC(=O)CSC(C)=O)sc2cc(F)ccc21	-11.8	-50.5	11.8	-10.6*
CCCCn1nc(NC(=O)c2cccs2)c2cc3cc(OC)ccc3nc21	3.6	-2.5	-3.6	-4.84*
Cc1ccc(-c2cc(-c3ccccc3[N+](=O)[O-])[nH]n2)c(O)c1	-12.6	-23.4	12.6	.
COC(=O)c1ccc(N(C(=O)CNC(=O)c2ccco2)C(C(=O)NC2CCCC2)c2ccco2)cc1 (stereo not drawn)	-11.0	-19.8	11.0	-0.939
CCCOn1c(OCC(C)C)nc2ccccc2c1=O	1.7	11.8	-1.7	-5.02*
CC(C)c1ccc(N(CC(=O)NCCSC(C)(C)C)S(C)(=O)=O)cc1	-20.7	1.2	20.7	-0.0412
